This is an account of results in the supplement of paper PMC11634586.

Structures are written as SMILES. Where a name gives a salt, the structure may show the parent alone. A number with no mark means an inactive call.

The assay relates to NCI-H1688. The experiment in a line: inhibition of cell viability relative to untreated control (fraction); higher = stronger growth inhibition, active = 0.5 or more. The following applies: 30 µM; 24 h. The protocol: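 Natural product library (TargetMol, 640 compounds) screened on NCI-H1688 SCLC cells at 30 µM for 24 h; viability by CCK-8 absorbance at 450 nm, normalised to untreated control and expressed as inhibition rate (fraction). Compounds with >50% reduction in viability were selected as hits.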
As to `COc1cccc(C=O)c1OC` [o-Veratraldehyde], the “inhibition of cell viability” value is -0.267.
Under `C=C(C)[C@H]1Cc2c(ccc3c2O[C@@H]2COc4cc(OC)c(OC)cc4[C@@H]2C3=O)O1` [Rotenone] stands 0.823 (active); under `CCC(=O)O[C@H]1CC[C@H]2[C@@H]3CC[C@H]4CC(=O)[C@H](C)C[C@]4(C)[C@H]3CC[C@]12C` [Drostanolone Propionate], 0.313; under `CNC(=O)Oc1ccc2c(c1)[C@]1(C)CCN(C)[C@@H]1N2C` [Physostigmine Salicylate], 0.126.
Under `CC(=O)O[C@H]1C(=O)[C@@]2(C)[C@H]([C@H](OC(=O)c3ccccc3)[C@]3(O)C[C@H](O)C(C)=C1C3(C)C)[C@]1(OC(C)=O)CO[C@@H]1C[C@@H]2O` [Baccatin III] stands 0.535 (active).
Consider `O=C(/C=C/c1ccccc1)OC[C@H]1O[C@@H](O[C@@H]2OC=C[C@H]3[C@H](O)[C@@H]4O[C@]4(CO)[C@@H]23)[C@H](O)[C@@H](O)[C@@H]1O` [Picroside I], for which the “inhibition of cell viability” value was 0.253.
As for `C=C[C@@H]1C2=CCOC(=O)C2=CO[C@H]1O[C@@H]1O[C@H](CO)[C@@H](O)[C@H](O)[C@H]1O` [Gentiopicrin], the “inhibition of cell viability” value was -0.0346.
For `CCC12C=CCN3CC[C@@]4(c5ccc(OC)cc5N(C)[C@H]4[C@@](O)(C(=O)OC)[C@@H]1OC(C)=O)[C@@H]32` (stereo not given in full) [Vindoline] the value was -0.0958; for `C[C@]12CCC(=O)C=C1CC[C@@H]1[C@@H]2CC[C@@]2(C)[C@H]1CC[C@]2(C)O` [17-Methyltestosterone], 0.403.
For `CC(=O)O[C@H]1[C@H]2[C@@H](OC(=O)Cc3ccccc3)[C@@H](C)C[C@]2(OC(C)=O)C(=O)/C(C)=C/[C@@H]2[C@H](CC[C@@]13CO3)C2(C)C` [Euphorbiasteroid] the value was 0.499; for `O=C1CCC[C@@H]2[C@H]3CCCN4CCC[C@@H](CN12)[C@@H]34` [(+)-Matrine], 0.176; for `C[C@]12CCC(=O)C=C1CC[C@@H]1[C@@H]2C(=O)C[C@]2(C)C(=O)CC[C@@H]12` [Adrenosterone], -0.0418.
For `CNCC(O)c1ccc(O)cc1` (stereo not given) [Synephrine] the value was 0.204; for `CN1[C@H]2C[C@H](OC(=O)[C@H](CO)c3ccccc3)C[C@@H]1[C@@H](O)C2` [Anisodamine], 0.2.
`O=C1C[C@@H]2OCC=C3CN4CC[C@]56c7ccccc7N1[C@H]5[C@H]2[C@H]3C[C@H]46` [Strychnine Sulfate]: the “inhibition of cell viability” value is -0.193.
For `C[C@@H]1C[C@@H]([C@H](O)CC2CC(=O)NC(=O)C2)C(=O)[C@@H](C)C1` [Actidione] the value was 0.943 (active); for `C[C@]12CC[C@H](O)CC1=CC[C@@H]1[C@@H]2CC[C@]2(C)C(=O)CC[C@@H]12` [Dehydroepiandrosterone], 0.0365; for `CC1=C(O)C(=O)C=C2C1=CC=C1[C@@]2(C)CC[C@@]2(C)[C@@H]3C[C@](C)(C(=O)O)CC[C@]3(C)CC[C@]12C` [Celastrol], 1 (active).
Under `COC1=C[C@@H]2[C@@H]3Cc4ccc(OC)c(O)c4[C@]2(CCN3C)CC1=O` [Sinomenine hydrochloride] stands -0.0195; under `COc1ccc2c(c1)[nH]c1c(C)nccc12` [Harmine hydrochloride], 0.813 (active); under `CCC(=O)O[C@H]1CC[C@H]2[C@@H]3CCC4=CC(=O)CC[C@]4(C)[C@H]3CC[C@]12C` [Testosterone propionate], -0.173.
`CC(=O)O[C@H]1CC[C@H]2[C@@H]3CCC4=CC(=O)CCC4=C3C=C[C@]12C` [Trenbolone acetate]: the “inhibition of cell viability” value was -0.43.
`O=C1C=CC[C@@H]2[C@H]3CCC[N+]4([O-])CCC[C@@H](CN12)[C@@H]34` (stereo not given in full) [Oxysophocarpine]: the “inhibition of cell viability” value is -0.0366.
Under `COc1cccc2c1cc([N+](=O)[O-])c1c(C(=O)O)cc3c(c12)OCO3` [Aristolochic Acid] stands 0.49; under `NCCc1c[nH]c2ccccc12` [Tryptamine], -0.188.
For `CN1[C@@H]2CC[C@H]1C[C@@H](OC(=O)C(CO)c1ccccc1)C2` (stereo not given in full) [Atropine] the value was -0.146.
For `CC(C)=CCC[C@](C)(O)[C@H]1CC[C@]2(C)[C@@H]1[C@H](O)C[C@@H]1[C@@]3(C)CC[C@H](O)C(C)(C)[C@@H]3[C@@H](O[C@@H]3O[C@H](CO)[C@@H](O)[C@H](O)[C@H]3O)C[C@]12C` [Ginsenoside Rh1] the value was 0.0296; for `C[C@H]1O[C@H](O[C@H]2[C@H](O)[C@@H](O)[C@@H](O)[C@H](O)[C@@H]2O)[C@@H](N)C[C@@H]1NC(=N)C(=O)O` [Kasugamycin hydrochloride], 0.294.
For the compound `CC1=C2C[C@H]3[C@@H](CC=C4C[C@@H](O)CC[C@@]43C)[C@@H]2CC[C@]12O[C@@H]1C[C@H](C)CN[C@H]1[C@H]2C` [Cyclopamine], the “inhibition of cell viability” value is 0.162.
Under `CN1CCc2cc3c(cc2C1O)OCO3` (stereo not given) [Hydrastinine hydrochloride] stands 0.248.
For `C[C@]12CC[C@H]3[C@@H](CCC4=CC(=O)CC[C@@]43C)[C@@H]1CC[C@@H]2O` [Testosterone] the value was 0.182; for `CC(=O)[C@]1(O)CC[C@@]2(O)[C@]1(C)[C@H](OC(=O)/C=C(\C)C(C)C)C[C@@H]1[C@@]3(C)CC[C@H](O)CC3=CC[C@]12O` [Caudatin], 0.161.
For `COc1ccc2c(c1)[nH]c1c(C)nccc12` [Harmine] the value was 0.462; for `C[C@H]1CC(=O)C[C@@H]2CC[C@H]3[C@@H]4CC[C@H](O)[C@@]4(C)CC[C@@H]3[C@]21C` [Mesterolone], 0.237.
Regarding `O=C1C=CC[C@@H]2[C@H]3CCCN4CCC[C@@H](CN12)[C@@H]34` [Sophocarpine], the “inhibition of cell viability” value is -0.484.
Under `C[C@@]12C(=O)OC(=O)[C@]1(C)[C@H]1CC[C@@H]2O1` [Cantharidin] stands 0.983 (active); under `COc1cc2c(c(OC)c1OC)-c1ccc(OC)c(=O)cc1[C@@H](NC(C)=O)CC2` [Colchicine], 0.84 (active); under `CC(=O)OC12COC1CC(O)C1(C)C(=O)C(O)C3=C(C)C(O)CC(O)(C(OC(=O)c4ccccc4)C21)C3(C)C` (stereo not given) [10-Deacetylbaccatin III], 0.454.
Under `COc1cc(OC)c(OC)cc1C=O` [Asarylaldehyde] stands -0.42; under `O=c1ccc2cc(O[C@@H]3O[C@H](CO)[C@@H](O)[C@H](O)[C@H]3O)c(O)cc2o1` [Esculin], -0.139.
